GLP-1R inv ag: inverse agonists of human GLP-1 receptor | HEK293 GLP-1R CRE-luciferase, luminescence, 24 h; GLP-1R form is constitutively active | Potency, µM (top dose mostly 38.3 µM), without a hit: at the highest dose activity change, negative = inhibition, actives largely listed as inhibitors | 410,000 compounds, 1.6% hits | AID 624417; further: on the % scale 0 is the no-effect control and ±100 the full control effect; nearly all actives have a fitted effect of over 55% in size
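Seeding at 200 cells/uL, 12 h culture, 24 hr compound treatment, then luciferase reagent and a luminescence read; cells are HEK293 stably expressing a constitutively active GLP-1R plus cAMP-responsive luciferase.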
TrxR1 substrate: substrates of rat thioredoxin reductase 1; O89049; purified TrxR1 substrate turnover, NADPH consumption readout; Potency, µM (titrated, usually from 114 µM), inactives show at the top dose activity change, negative = substrate turnover; 390,000 compounds, 0.01% hits; AID 588456; further: on the % scale 0 is the no-effect control and ±100 the full control effect; nearly all actives have a fitted effect of over 50% in size
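Rat TrxR1, dispensed at 90 nM, was prereduced with 400 uM NADPH (final) for 5 min at ~22 deg C, then incubated with compound 15 min before 400 uM selenite. A first-read NADPH fluorescence drop versus no-compound background flagged substrates.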
HEK293 tox: cytotoxic in the GLP-1 receptor inverse agonist counter-screen | 410,000 compounds, 0.13% hits | Potency, µM (top dose mostly 38.3 µM), for the others: top-dose activity change, negative = inhibition, actives largely listed as inhibitors | AID 624418 | HEK293 cAMP-luciferase reporter cells, luminescence, 24 h;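 further: loss of luciferase light is scored as toxicity; on the % scale 0 is the no-effect control and ±100 the full control effect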
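1536-well qHTS counterscreen of the MLSMR; 200 cells/uL, 12 h pre-incubation, 23 nL cpd, 24 h at 37 deg C 5% CO2, luciferase detection reagent, 12 min RT, luminescence. Inhibition = undesired.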
rTrxR1 inhibitor: rat TrxR1 inhibition; Potency, µM (doses to about 114 µM), without a hit: top-dose activity change, negative = inhibition, most hits filed as inhibitors; 390,000 compounds, 1% hits; O89049; recombinant rTrxR1, NADPH fluorescence consumption, selenite substrate; further: on the % scale 0 is the no-effect control and ±100 the full control effect; nearly all actives have a fitted effect of over 65% in size
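Rat TrxR1 (90 nM in the dispensed reagent) was pre-reduced with 400 uM NADPH for 5 min at room temperature, then incubated with compound for 15 min. After 400 uM selenite was added, NADPH fluorescence (Ex 340/Em 450 nm) was followed for 8 min.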
IDH1 R132H inh: human IDH1 R132H inhibition; Potency, µM (titrated, usually from 76.6 µM), inactives show at the highest dose activity change, negative = inhibition, hits mostly inhibitors; O75874; IDH1-R132H enzyme, NADPH consumption, diaphorase/resazurin fluorescence; 390,000 compounds, 0.093% hits; further: on the % scale 0 is the no-effect control and ±100 the full control effect; nearly all actives have a fitted effect of over 65% in size
Target sequence (O75874 whole entry R132H, stated change not applied): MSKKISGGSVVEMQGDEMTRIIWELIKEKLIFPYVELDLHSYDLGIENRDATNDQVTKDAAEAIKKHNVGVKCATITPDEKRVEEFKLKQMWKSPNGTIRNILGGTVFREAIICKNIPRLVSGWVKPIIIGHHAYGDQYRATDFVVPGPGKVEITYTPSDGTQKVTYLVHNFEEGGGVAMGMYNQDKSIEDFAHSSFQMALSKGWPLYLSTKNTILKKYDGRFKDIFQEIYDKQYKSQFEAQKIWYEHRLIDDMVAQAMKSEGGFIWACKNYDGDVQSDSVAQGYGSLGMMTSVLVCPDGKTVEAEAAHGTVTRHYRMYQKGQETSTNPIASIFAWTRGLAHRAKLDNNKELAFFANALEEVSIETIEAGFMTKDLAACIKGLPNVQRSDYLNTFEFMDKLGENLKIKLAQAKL
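IDH1-R132H (0.5 ug/mL) preincubated 30 min with compound, then NADPH (0.016 mM) and alpha-KG (2 mM) added; 80 min at RT, pH 7.5. Remaining NADPH coupled via diaphorase/resazurin to fluorescence (540/590 nm); concentration-response curves normalized to no-enzyme control.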
GLP-1R agonist: agonists of human GLP-1 receptor; HEK293 GLP-1R CRE-luciferase, luminescence, 4-6 h; cells express a hypersensitive GLP-1R form; 380,000 compounds, 0.007% hits; Potency, µM (titrated, usually from 45.6 µM), for the others: at the highest dose activation, actives largely listed as activators; further: % of control where 0% means no effect
The depositor's hits bear a star; ? = inconclusive; . = no result shown; ! = not confirmed by another sample; [ ] = dose if it differs, or a comment. Compounds with a hit are over-represented: about 2.7% of the library has one in this group of screens. The call rests on the fitted dose curve; in most records, active means well fitted curve in the direction sought with a large enough effect; inconclusive means small, poorly fitted or top-dose-only effect, or another doubt; inactive means no such curve, though single readings can be large; an effect the other way counts as inactive or inconclusive. Potency means the concentration at half of the fitted maximal effect.

SMILES	GLP-1R inv ag	TrxR1 substrate	HEK293 tox	rTrxR1 inhibitor	IDH1 R132H inh	GLP-1R agonist
NCC/C=C1/c2ccccc2CSc2ccccc21	3.2µM*	-8%	?	-14%	9%	-2%
CC(=O)c1ccc(-c2ccc([C@H]3[C@@H]4C=CCC[C@@]4(C)C(=O)N3Cc3ccccc3)c(F)c2)cc1	11µM*	-7%	-5%	-1%	3%	-6%
O=C(N1CCCCC1)N1CCN(C(c2ccccc2)c2ccccc2)CC1	5µM*	8%[57.1 µM]	0%	9%[57.1 µM]	-1%	1%
CCc1ccccc1NC(=O)c1ccc(F)c(S(=O)(=O)N2CCN(c3ccccc3OC)CC2)c1	?	-2%[57.1 µM]	-10%	7%[57.1 µM]	6%	.
CCCNC(=O)c1c(C)nn(-c2cccc(C)c2)c1-n1cccc1	?	11%[57.1 µM]	4%	26%[57.1 µM]	0%	.
CC(C)c1c(C(=O)N/N=C/c2c[nH]c3ccccc23)nnn1-c1nonc1N	?	1%	?	-11%	9%	2%
CNC(C)C#Cc1c(-c2cc(OC)c(OC)c(OC)c2)noc1C (configuration not stated)	11%	7%	-12%	71µM*!	-5%	16%
O=C(NCC1(c2ccccc2)CCCC1)c1ccccc1Br	10µM*	6%	0%	17%[57.1 µM]	3%	14%
CN1CCN(c2cc(=O)n(Cc3ccc(F)cc3)c(=O)[nH]2)CC1	15%	1%[57.1 µM]	-10%	14µM*	9%	-1%
CCNC(=O)c1cccc(NC(=O)c2cc(C3CC3)nc3c2cnn3C(C)C)c1	10µM*	-6%	-18%	-7%	-6%	12%
Cc1nc2nc(NCc3cccc(Cl)c3)[nH]n2c(=O)c1Cc1ccccc1	0%	-3%	-7%	9%	2%	.
OC(c1ccc(F)cc1)c1ncc(-c2ccc(Oc3ccccc3)cc2)[nH]1 (configuration not stated)	10µM*	.	-11%	.	.	-6%
Cc1ccc(S(=O)(=O)N2CCN(S(=O)(=O)c3ccc4c(c3)OCCCO4)CC2)cc1	.	2%	.	17%	.	.
COc1ccccc1/C=C/C1(C(=O)NC2CCCC2)CC(=O)N1c1ccccc1 (configuration not stated)	3.2µM*	7%	-21%	38%	2%	8%
Cc1ccccc1C(=O)Nc1cccc(NC(=O)c2ccc(F)cc2)c1	10µM*	4%	1%	9%	-10%	10%
O=C(NCCc1cccs1)c1ccc(Cl)cc1	10µM*	-6%	-8%	17%[57.1 µM]	4%	-1%
Cc1ccc(C)c(C(Nc2ccccc2)c2ccc3ccc(C)nc3c2O)c1 (configuration not stated)	5.6µM*	.	12%	.	.	.
CN(C)S(=O)(=O)c1cccc(NC(=S)NC2CCCCC2)c1	11µM*	-2%	-6%	-18%	21%	4%
O=C(C1=C(O)C(=O)N(CCN2CCOCC2)C1c1cccs1)c1cc2ccccc2o1 (configuration not stated)	1%	-1%	-18%	56µM*	2%	4%
COc1ccc(NC(=O)c2cccnc2Nc2ccc(OC)cc2)cc1	10µM*	-7%	-9%	0%	4%	9%
COc1ccc(CCn2c3c(c(=O)[nH]c2=S)CN(CC(C)C)CN3)cc1OC	.	-9%	.	?	.	.
O=[N+]([O-])c1ccc(S(=O)(=O)c2ccccc2)nc1	?	13%[57.1 µM]	-19%	?	2%	-7%
Cc1cc(C)nc(SCC(=O)c2ccc(O)c(O)c2)n1	1%	-9%	0%	-4%	-7%	9%
Cc1ccc(-n2ncc(C(=O)N3CCN(C(=O)c4ccco4)CC3)c2C2CCN(C(=O)OC(C)(C)C)CC2)cc1	-4%	-3%	2%	10%	-17%	.
O=C(NCc1cccnc1)/C(=C/c1ccc(-c2ccc(Cl)cc2)o1)S(=O)(=O)c1ccccc1	?	-2%	?	5µM*	1%	-14%
CC[n+]1c(/C=C2\Sc3ccccc3N2C)ccc2cccc(C)c21	13µM*	4%[57.1 µM]	?	11%[57.1 µM]	3%	-3%

Source: PubChem
